Compound activity as filed in PubChem BioAssay.
BH1578 lux ind = inducers of Vibrio cholerae quorum light production without autoinducers, primary screen, BH1578 luxS cqsA deficient, single point | V. cholerae BH1578 lux reporter, luminescence, 6 h | activation, % at 18.7 µM | 0.16% of 350,000 active | AID 588436, 2011; in the data active = activation mostly above about 9.7%, no sharp cut-off; inconclusive = no clear call, values can overlap the other calls; inactive = mostly below about 3.7%
Autofluor counter = flagged as autofluorescent in microsphere protease counterscreen; AID 624483; fluorescence intensity (no concentration beside the values); compound autofluorescence counterscreen, microsphere flow cytometry; hits give high values; 3.1% of 360,000 active; in the data active = fluorescence intensity above about 16000; inconclusive = no clear call, values can overlap the other calls
BoNT F protease = BoNT/F light chain protease inhibitors, primary screen, biochemical, flow cytometry, MLPCN library; 0.22% of 360,000 active; AID 588497, 2011; inhibition, % at 10 µM; Multiplex microsphere protease cleavage assay; in the data active = inhibition above about 35%, passing the limit was not always enough; inconclusive = no clear call, values can overlap the other calls; note: plate controls were buffer without enzyme for full effect and enzyme alone for no effect
BJeLR viability = MLPCN primary cell-based screen for lethality selective to Ras in HRASV12 cells; BJeLR (HRASV12) viability, CellTiter-Glo ATP luminescence, 48 h; inhibition, % (concentration not given with the values); 0.17% of 300,000 active; AID 1554, 2009; in the data active = inhibition above about 50%; inconclusive = no clear call, values can overlap the other calls
Anthrax LF prot = Bacillus anthracis LF protease inhibitors, primary screen, biochemical, multiplex microsphere, MLPCN library. AID 588501, 2011. multiplex microsphere protease cleavage assay. Lethal factor (Bacillus anthracis), P15917. 0.12% of 360,000 active. inhibition, % at 10 µM; in the data active = inhibition above about 30%; inconclusive = no clear call, values can overlap the other calls; note: plate controls were buffer without enzyme for full effect and enzyme alone for no effect
Target sequence (P15917 whole entry, looked up): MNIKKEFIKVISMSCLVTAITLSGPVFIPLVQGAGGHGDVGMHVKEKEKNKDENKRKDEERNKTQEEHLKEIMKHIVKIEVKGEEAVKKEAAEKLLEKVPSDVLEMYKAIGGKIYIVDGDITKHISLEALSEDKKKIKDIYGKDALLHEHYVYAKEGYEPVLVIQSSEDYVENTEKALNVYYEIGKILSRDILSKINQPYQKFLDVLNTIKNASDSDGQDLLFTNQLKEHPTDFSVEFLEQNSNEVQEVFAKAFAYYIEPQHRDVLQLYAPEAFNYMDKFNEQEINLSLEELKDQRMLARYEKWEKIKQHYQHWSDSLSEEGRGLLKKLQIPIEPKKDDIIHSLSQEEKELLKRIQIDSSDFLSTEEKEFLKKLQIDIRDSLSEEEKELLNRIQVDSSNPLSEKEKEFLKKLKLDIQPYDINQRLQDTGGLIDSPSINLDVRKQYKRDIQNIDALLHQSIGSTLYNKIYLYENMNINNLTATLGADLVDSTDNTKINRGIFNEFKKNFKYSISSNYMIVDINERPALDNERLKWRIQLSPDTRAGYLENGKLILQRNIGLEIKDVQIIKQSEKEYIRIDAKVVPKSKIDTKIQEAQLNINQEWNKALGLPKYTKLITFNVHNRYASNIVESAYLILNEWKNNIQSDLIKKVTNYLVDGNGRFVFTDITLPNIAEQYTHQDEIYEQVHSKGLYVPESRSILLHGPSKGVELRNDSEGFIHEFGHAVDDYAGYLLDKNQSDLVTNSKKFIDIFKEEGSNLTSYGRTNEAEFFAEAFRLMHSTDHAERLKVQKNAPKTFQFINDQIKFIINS
BoNT-A LC inh2 = BoNT/A light chain protease inhibitors, primary screen, biochemical, flow cytometry, MLPCN library | Botulinum neurotoxin type A light chain protease (Clostridium botulinum A str. ATCC 3502) | inhibition, % at 10 µM | multiplex microsphere protease substrate cleavage | 0.17% of 360,000 active; in the data active = inhibition above about 30%; inconclusive = no clear call, values can overlap the other calls; note: plate controls were buffer without enzyme for full effect and enzyme alone for no effect
BoNTA LC inh 1 = BoNT/A light chain protease inhibitors, confirmation, biochemical, flow cytometry, cherry pick 1. shares compounds with BoNT F protease. multiplex microsphere protease assay. inhibition, % at 10 µM. 3% of 720 active. AID 602139, 2011; in the data active = inhibition above about 32%
BoNTF LC inh 1 = BoNT/F light chain protease inhibitors, confirmation, biochemical, flow cytometry, cherry pick 1 | shares compounds with BoNT F protease | multiplex microsphere protease cleavage assay | 720 tested, under 10 active | inhibition, % at 10 µM | AID 602140, 2011
Anthrax LF CP1 = Bacillus anthracis LF protease inhibitors, confirmation, biochemical, multiplex microsphere, cherry pick 1; multiplex microsphere protease cleavage assay; shares compounds with BoNT F protease; AID 602142, 2011; 720 tested, under 10 active; inhibition, % at 10 µM
Active calls of the source: *; i = inactive; ? = inconclusive; nt = no result shown; + = active, no number. The list is not random: actives were taken first. Their share in the collection is about 3.7%. Unless noted, the rule behind the calls is not given here.

SMILES	BH1578 lux ind	Autofluor counter	BoNT F protease	BJeLR viability	Anthrax LF prot	BoNT-A LC inh2	BoNTA LC inh 1	BoNTF LC inh 1	Anthrax LF CP1
O=[N+]([O-])c1ccc(N2N=C(c3ccco3)CC2c2ccccc2)cc1 (configuration not stated)	0.9	4856	-30.4	1.5	22.9	32.4*	9.2	-4.0	0.8
Fc1ccc(-c2ncc3ccccn23)cc1	-0.7	4490	-0.9	8.5	14.7	35.6*	1.6	0.1	-0.5
Cc1ccc(S(=O)(=O)N(C)C[C@H]2Oc3ncc(-c4ccccc4)cc3C(=O)N([C@@H](C)CO)C[C@@H]2C)cc1	i	4415	2.5	nt	-0.5	-0.4	nt	nt	nt
O=C1CC(N2CCN(c3ccc(Cl)cc3)CC2)C(=O)N1c1ccc(F)cc1 (configuration not stated)	-0.7	3880	56.5*	2.4	-3.3	2.6	-1.5	1.1	-3.0
O=C(CN1CCOCC1)Nc1ccc(Cl)cn1	0.9	?	22.3	15.4	31.7*	1.3	0.8	-0.7	1.7
Cc1cc(C(=O)O)sc1C	i	7884	35.6*	0.2	2.6	5.8	-0.8	-2.8	-4.3
COc1ccc(Cn2nnnc2C(c2cc3cc(C)ccc3[nH]c2=O)N2CCOCC2)cc1 (configuration not stated)	i	22468*	0.6	-1.8	0.2	0.4	0.2	-6.1	0.7
CCN1CCN(C(=O)C(=O)c2cn(CC(=O)N3CCCC3)c3ccccc23)CC1	-0.4	6511	-3.1	-3.4	-3.0	-1.5	nt	nt	nt
O=C(NCCC1CCCC1)c1cccs1	0.6	3779	?	-2.2	31.2*	?	-0.1	1.0	-1.4
CCOC(=O)Cc1csc(NC(=O)c2c(-c3ccccc3)noc2C)n1	-0.7	10311	0.4	4.3	0.4	-0.1	nt	nt	nt
COCCNC(=O)C1(C)CCN(C(=O)/C=C/c2ccccc2)C1 (configuration not stated)	i	3896	-0.9	nt	-4.1	-0.2	nt	nt	nt
O=C(NCCNc1ccc(Cl)cc1[N+](=O)[O-])c1ccccc1F	-0.5	4266	?	-3.4	-7.5	-3.0	nt	nt	nt
CCOc1ccc(N=Cc2c(O)n(-c3cc(C)cc(C)c3)c(=O)[nH]c2=O)cc1	i	4627	?	-2.5	-9.9	?	nt	nt	nt
CCCCN(C(C)=O)c1c(CC)nc2ccc(C(=O)NCCOc3ccc(OC)cc3)cn12	-1.1	2785	0.0	nt	-2.6	-0.2	nt	nt	nt
CCC(C)(C)n1nnnc1C(c1cc2cc(C)ccc2[nH]c1=O)N1CCCC1 (configuration not stated)	i	21937*	6.4	-17.8	-9.1	?	-1.0	1.4	-2.3
CCC12CN3CCN(CC(C3)C1O)C2 (configuration not stated)	i	6215	-11.8	9.1	-5.9	-0.7	nt	nt	nt
COc1ccc2cc(C(c3nnnn3CCc3ccccc3)N3CCC(O)CC3)c(=O)[nH]c2c1 (configuration not stated)	-1.8	38811*	+	nt	14.8	30.5*	2.2	-4.8	-7.7
Cc1ccc(NC(=O)CCc2ccc(C)o2)c(Br)c1	-1.6	3907	90.9*	-7.5	-12.4	3.4	-0.1	-2.2	-2.8
Nc1[nH]c(C(=O)c2ccccc2)c(-c2ccc(Cl)cc2Cl)c1C(=O)NCCc1c[nH]c2ccccc12	nt	5730	0.2	nt	-0.3	0.5	nt	nt	nt
Cc1cc2nc(-c3nnnn3-c3c(C)cccc3C)c(=O)[nH]c2cc1C	nt	5874	11.8	nt	13.9	12.9	nt	nt	nt
COCCCNC(=O)c1cn(C)c(=O)c2c1c1ccccc1n2C	1.2	3680	-10.1	6.5	-2.9	0.1	nt	nt	nt
Cc1nc2cc(F)ccc2n1C1CCN(Cc2nnnn2CCc2ccccc2)CC1	i	4226	42.1*	-9.7	-1.5	1.0	0.2	1.1	1.2
CCOC(=O)c1cc(OC)c2cccc(CN3CCC(C)(C(=O)NCCOC)C3)c2c1 (configuration not stated)	i	2981	2.9	nt	-3.4	0.6	nt	nt	nt
Cc1cccc(-n2nc(C)cc2N)c1	i	8390	-14.6	5.7	-2.2	-0.4	nt	nt	nt
CC(C(=O)NCc1ccccc1Cl)n1cc([N+](=O)[O-])cn1 (configuration not stated)	-1.3	3781	37.7*	-4.4	-15.1	-1.0	0.5	-3.7	-0.7
SMILES	BH1578 lux ind	Autofluor counter	BoNT F protease	BJeLR viability	Anthrax LF prot	BoNT-A LC inh2	BoNTA LC inh 1	BoNTF LC inh 1	Anthrax LF CP1
CC(=O)Nc1ccc(C(=O)N2CCCC(c3cc(C(=O)Nc4ccccc4Cl)no3)C2)cc1 (configuration not stated)	i	3582	3.1	nt	-2.5	0.3	nt	nt	nt
CCN(CC)C(=O)c1cccc(-c2csc(C(C)(O)c3cccc(F)c3)n2)c1 (configuration not stated)	-1.2	3840	1.9	nt	3.6	0.0	nt	nt	nt
CCc1cc2cccc(C)c2nc1SCC(=O)NC1CCCC1	i	3309	36.8*	4.1	4.1	-0.6	0.8	-2.6	-2.4
Cc1cc(NC(=O)c2cc3ccccc3oc2=O)no1	i	5403	3.9	nt	0.9	-1.2	nt	nt	nt
CCOC(=O)c1c(CN2CCCCC2)n(C)c2cc(Br)c(OC)cc12	8.3	4049	-9.9	4.3	0.3	-0.3	nt	nt	nt
COc1ccccc1N1N=C(c2ccc([N+](=O)[O-])cc2)CC1c1ccccc1 (configuration not stated)	1.9	16503*	27.4	2.8	-5.1	38.5*	48.4*	27.5	1.1
CC(C)N(Cc1ccccc1)C(=O)CC(=O)N(Cc1ccccc1)C(C)C	i	5070	36.2*	-0.3	12.2	8.7	0.1	-3.7	-1.9
Cc1cc(C)cc(OCc2ccc(C(=O)O)o2)c1	i	10857	8.0	2.2	3.5	-0.4	nt	nt	nt
COc1ccc(C(CC(=O)Nc2cc(C)ccn2)N2Cc3ccccc3C2=O)cc1 (configuration not stated)	-0.6	3901	109.9*	2.7	5.7	5.7	1.0	0.2	-2.2
CN(CC(=O)Nc1cccc(F)c1)C(=O)c1cccnc1Sc1ccccc1Cl	i	?	0.4	9.6	0.6	37.8*	1.8	5.9	4.7
Cc1ccc(CSC2=Nc3ccccc3C3=NC(=O)CN23)cc1	i	4461	35.5*	5.7	-8.2	4.5	-0.2	-2.5	1.9
COc1cccc(-c2csc(N3CCN(C(=O)Nc4ccc(F)cc4)CC3)n2)c1	-0.3	3275	14.5	6.3	-2.5	-0.1	nt	nt	nt
COc1ccc(CNC(=O)c2cc(-c3ccc(OC)c(OC)c3)on2)cc1	i	11435	-0.4	2.8	0.0	1.0	nt	nt	nt
Cc1ccc(NC(=O)C2(C)CCN2C(=O)C2CCCCC2)cc1C (configuration not stated)	i	3792	-1.6	nt	-4.4	0.4	nt	nt	nt
